Measurements reported in ChEMBL document CHEMBL3433997, “St. Jude Leishmania screening dataset” (2016).

Tests used:
Assay type in all cases: functional
[1] = target: Solute carrier family 2, facilitated glucose transporter member 1 (Homo sapiens) (UniProt P11166); experiment: ST_JUDE_LEISH: Cytotoxicity at 2uM final concentration against transgenic Leishmania Mexicana promastigotes LmGLUT1 that are glucose transport deficient and complemented with the human glucose transporter GLUT1. Activity is measured by DNA content using SYBR green in vitro
Chain of Solute carrier family 2, facilitated glucose transporter member 1 (Homo sapiens) (P11166 whole entry): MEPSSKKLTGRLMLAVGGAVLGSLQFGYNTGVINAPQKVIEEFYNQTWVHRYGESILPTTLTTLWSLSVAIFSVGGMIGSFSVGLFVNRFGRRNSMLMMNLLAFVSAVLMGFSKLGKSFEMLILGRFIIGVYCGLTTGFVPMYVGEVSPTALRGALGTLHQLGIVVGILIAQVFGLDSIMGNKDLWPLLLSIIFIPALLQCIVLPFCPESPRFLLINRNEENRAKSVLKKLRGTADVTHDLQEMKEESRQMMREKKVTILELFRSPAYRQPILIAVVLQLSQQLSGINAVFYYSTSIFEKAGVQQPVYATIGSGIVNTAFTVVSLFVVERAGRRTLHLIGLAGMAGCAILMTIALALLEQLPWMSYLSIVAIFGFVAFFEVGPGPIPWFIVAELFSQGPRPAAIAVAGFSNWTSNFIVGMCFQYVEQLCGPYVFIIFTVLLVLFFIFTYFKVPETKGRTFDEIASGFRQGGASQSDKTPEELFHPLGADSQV

[2] = target: Hexose transporter 1 (Plasmodium falciparum) (UniProt O97467); experiment: ST_JUDE_LEISH: Cytotoxicity at 2uM final concentration against transgenic Leishmania Mexicana promastigotes LmPfHT that are glucose transport deficient and complemented with the Plasmodium falciparum hexose transporter. Activity is measured by DNA content using SYBR green in vitro
[3] = target: Glucose transporter (Leishmania mexicana) (UniProt O61059); experiment: ST_JUDE_LEISH: Cytotoxicity at 2uM final concentration against transgenic Leishmania Mexicana promastigotes LmGT2 that are glucose transport deficient and complemented with the L. Mexicana glucose transporter 2. Activity is measured by DNA content using SYBR green in vitro

O=C(c1cc(C(=O)Nc2ccc(F)cc2)c(=O)n(-c2ccc(F)cc2)c1)c1cc(Cl)ccc1O
inhibition [1]: 0.23% | inhibition [2]: 2.19% | inhibition [3]: 0.22%

CC1(C)NC(N)=NC(=N)N1OCCCc1ccc(Cl)cc1Cl
inhibition [1]: 2.76% | inhibition [2]: 1.95% | inhibition [3]: 2.33%

CCOC(=O)c1ccc(NC(=O)Nc2ccc(-c3cccc(-c4nc5ccccc5[nH]4)c3)cc2)cc1
inhibition [1]: 6.03% | inhibition [2]: 4.66% | inhibition [3]: 1.68%

O=C(Nc1cccc(CN2CCCN(Cc3ccccc3)CC2)c1)c1ccc(Cl)c(Cl)c1
inhibition [1]: 4.45% | inhibition [2]: 3.88% | inhibition [3]: -5.96%

CC1(C)CN(CCC2CCC(NC(=O)/C=C/c3ccc(F)cc3F)CC2)Cc2ccc(C#N)cc21 (centres undefined)
inhibition [1]: 2.36% | inhibition [2]: 1.97% | inhibition [3]: -1.19%

CC1(C)NC(N)=NC(=N)N1OCCc1ccccc1
inhibition [1]: 1.18% | inhibition [2]: 0.77% | inhibition [3]: 0.66%

CCC(CC)(CCC#N)CN(C[C@@H](O)[C@H](Cc1ccccc1)NC(=O)OC(C)(C)C)S(=O)(=O)c1ccc(OC)cc1
inhibition [1]: -0.65% | inhibition [2]: 0.74% | inhibition [3]: 0.65%

CC1CCN(c2nc(C(=O)Nc3cccc4c3CCCC4)c(C(C)C)s2)CC1
inhibition [1]: 3.26% | inhibition [2]: 4.73% | inhibition [3]: 6.09%

O=C(/C=C/c1ccc(Cl)cc1)NCCCCCN1CCCC(C(=O)Nc2ccc(F)c(Cl)c2)C1 (centres undefined)
inhibition [1]: 2.06% | inhibition [2]: 1.34% | inhibition [3]: 2.38%

O=C(NCC1Cc2cc(Oc3ccccc3)ccc2O1)c1ccc([N+](=O)[O-])o1 (centres undefined)
inhibition [1]: 7.98% | inhibition [2]: 10.4% | inhibition [3]: 3.24%

CCCCCC(C)C(C)c1cc(O)c2c(c1)OC(C)(C)C=C2c1cc[n+]([O-])cc1 (centres undefined)
inhibition [1]: 11% | inhibition [2]: 10.4% | inhibition [3]: 9.99%

CCc1c(CCNCCc2cccc(CCNCCc3ccc(OC)c(OC)c3CC)c2)ccc(OC)c1OC
inhibition [1]: 2.06% | inhibition [2]: -1.49% | inhibition [3]: 0.27%

CCCCCCNC(=O)C1Cc2c([nH]c3ccc(C)cc23)C2(CCN(Cc3ccccc3)CC2)N1 (centres undefined)
inhibition [1]: 0.98% | inhibition [2]: 0.07% | inhibition [3]: 1.33%

c1cc(CNCC2CCCO2)cc(-c2ccc(-c3nc4ccccc4[nH]3)s2)c1 (centres undefined)
inhibition [1]: 0.61% | inhibition [2]: -3.37% | inhibition [3]: -0.92%

CNc1ccc(CNCc2cccc(-c3ccc(-c4nc5ccccc5[nH]4)s3)c2)cc1
inhibition [1]: 1.37% | inhibition [2]: 1.02% | inhibition [3]: 0.87%

Cn1c(=O)c2nc(-c3ccc(Cl)cc3)nnc2n(CCCC#N)c1=O
inhibition [1]: 7.35% | inhibition [2]: 7.41% | inhibition [3]: 6.19%

Cc1ccc2ccccc2c1CCCON1C(=N)N=C(N)NC1(C)C
inhibition [1]: 4.76% | inhibition [2]: 3.93% | inhibition [3]: 2.74%

CC(=O)Nc1cccc(C(=O)Nc2cccc(-c3cccc(-c4nc5cc(F)ccc5[nH]4)c3)c2)c1
inhibition [1]: 3.73% | inhibition [2]: 3.51% | inhibition [3]: 7.22%

Cc1cc(NC(=O)Nc2ccc(C(C)C)cc2)c2ccccc2n1
inhibition [1]: 0.71% | inhibition [2]: 3.51% | inhibition [3]: -0.45%

CC(C)Nc1nc(NCCc2c[nH]cn2)nc(NCc2ccc(Cl)c(Cl)c2)n1
inhibition [1]: 3.82% | inhibition [2]: 0.13% | inhibition [3]: -0.25%

C=CCc1cc(Br)ccc1OCCCOc1c(N)nc(N)nc1N
inhibition [1]: 6.42% | inhibition [2]: 7.13% | inhibition [3]: 3.62%

COc1ccc(CCN(C)CCOc2ccc(NC(=O)COc3ccc4sc5ccccc5c(=O)c4c3)cc2)cc1OC
inhibition [1]: 3.46% | inhibition [2]: 4.33% | inhibition [3]: 1.11%

CC(C)COc1ccc(Cl)cc1Cc1ccc(-c2nc3cc(CCN4CCCC4)ccc3[nH]2)o1
inhibition [1]: 0.75% | inhibition [2]: 3.33% | inhibition [3]: 2.08%

COc1cccc(CN2CCN(C(c3ccccc3)c3ccccc3)CC2)c1O
inhibition [1]: 6.87% | inhibition [2]: 6.03% | inhibition [3]: 2.74%

O=C(NCCCc1ccccc1)c1csc(C2CCCN(C(=O)c3ccc(O)c(-c4cccc5ccccc45)c3)C2)n1 (centres undefined)
inhibition [1]: 0.14% | inhibition [2]: -0.18% | inhibition [3]: -0.59%

O=c1cc(NCCCNCc2ccc(Cl)c(Cl)c2)[nH]c2cc(Cl)ccc12
inhibition [1]: 2.05% | inhibition [2]: 3.29% | inhibition [3]: 2.73%

CCCOc1ccc(OCCCON2C(=N)N=C(N)NC2(C)C)cc1
inhibition [1]: 1.05% | inhibition [2]: 0.05% | inhibition [3]: 0.28%

CCNc1cc(C(=O)N[C@@H](Cc2ccccc2)[C@H](O)CNC(C)(C)CC(C)(C)C)c(F)c(N2CCCCS2(=O)=O)c1
inhibition [1]: -2.27% | inhibition [2]: -1.17% | inhibition [3]: -0.53%

O=C1C2C(c3ccc(Cl)c(Cl)c3)N3CC(OCc4ccccc4)CC3(C(=O)O)C2C(=O)N1c1ccc(Br)cc1 (centres undefined)
inhibition [1]: 4.62% | inhibition [2]: 4.75% | inhibition [3]: 3.46%

Cc1cc(-c2ccc3c(c2)CCN(CCC2CCC(NC(=O)/C=C/c4cccc(Cl)c4)CC2)CC3)on1 (centres undefined)
inhibition [1]: 4.19% | inhibition [2]: 3.51% | inhibition [3]: 3.57%

CCN1CCN(CCCNc2c3ccc(Cl)cc3nc3ccc(O)cc23)CC1
inhibition [1]: 0.03% | inhibition [2]: 0.02% | inhibition [3]: 0.06%

Cc1cc(OCC2CCN(c3ccc(C(=O)NC4CC4)cn3)CC2)ccc1F
inhibition [1]: 0.67% | inhibition [2]: 1.45% | inhibition [3]: -6.22%

O=C(NC1CCN(Cc2ccccc2O)C1)c1ccc(-c2ccccc2)cc1 (centres undefined)
inhibition [1]: 0.98% | inhibition [2]: 0.41% | inhibition [3]: 1.16%
